Assay outcomes deposited in PubChem by National Center for Advancing Translational Sciences (NCATS).
SARS PLpro yeast: blocks SARS-CoV papain-like protease in a yeast assay. 330,000 tested, 0.19% active. S. cerevisiae expressing SARS-CoV PLpro, growth rescue. Potency, µM (titrated, usually from 32.9 µM), for the others: top-dose activity, positive = growth rescue, most hits filed as activators; calls by dose curve; further: 0% is about no effect; nearly all actives have a fitted effect of over 55% in size
AmpC inh no detg: blocks E. coli AmpC beta-lactamase in detergent-free assay; AmpC nitrocefin hydrolysis, absorbance 480 nm, 0.0001% Triton; Potency, µM (doses to about 57.1 µM), for the others: at the highest dose activity change, negative = inhibition, hits mostly inhibitors; 330,000 tested, 0.52% active;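 further: plate controls were no compound for no effect and no enzyme for full effect; nearly all actives have a fitted effect of over 20% in size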
Target sequence (P00811 whole entry, looked up): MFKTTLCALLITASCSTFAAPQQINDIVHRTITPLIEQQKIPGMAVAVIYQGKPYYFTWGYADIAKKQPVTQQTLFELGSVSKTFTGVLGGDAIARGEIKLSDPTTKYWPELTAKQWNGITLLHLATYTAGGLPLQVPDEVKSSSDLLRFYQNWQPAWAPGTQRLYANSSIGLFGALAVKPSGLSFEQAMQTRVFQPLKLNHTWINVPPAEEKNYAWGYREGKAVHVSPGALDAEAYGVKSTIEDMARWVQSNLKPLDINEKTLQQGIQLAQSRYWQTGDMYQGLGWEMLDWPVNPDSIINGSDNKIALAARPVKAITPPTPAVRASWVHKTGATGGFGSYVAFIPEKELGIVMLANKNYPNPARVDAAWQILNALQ
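AmpC (5.3 nM in the dispensed reagent) in 20 mM phosphate pH 7.0 with 0.01% (detergent screen) or 0.0001% Triton X-100 was preincubated with compounds for 15 min at room temperature. Nitrocefin was then added from an 800 uM solution, and hydrolysis was followed at 480 nm.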
Pf growth 96h: inhibits malaria parasite growth, 96 h. 320,000 tested, 6.9% active. Potency, µM (titrated, usually from 28.7 µM), for inactives: at the highest dose activity change, negative = inhibition, most hits filed as inhibitors. P. falciparum luciferase reporter growth, 96 h; further: on the % scale 0 is the no-effect control and ±100 the full control effect
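Plates of compound plus infected erythrocytes (2% hematocrit, 0.05% parasitemia final) incubate 96 hours, 37 C, 5% CO2. Detection reagent added; reduced luminescence from the parasites' luciferase reporter flags inhibition.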
Sm TGR inh: S. mansoni TGR enzyme inhibition; Q962Y6; purified TGR, DTNB reduction, TNB absorbance 405 nm; Potency, µM (top dose mostly 114 µM), inactives show at the top dose activity change, negative = inhibition, usual class: inhibitors; 360,000 tested, 3% active; further: on the % scale 0 is the no-effect control and ±100 the full control effect; nearly all actives have a fitted effect of over 60% in size
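Kinetic colorimetric format: TGR-catalysed, NADPH-driven DTNB reduction monitored via TNB absorbance. Enzyme dispensed at 20 nM; compound exposure 15 min at room temperature before reaction start.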
Pf growth 48h: P. falciparum growth inhibition at 48 hours (one generation) | P. falciparum luciferase growth in erythrocytes, 48 h | Potency, µM (doses to about 28.7 µM), for inactives: at the highest dose activity change, negative = inhibition, usual class: inhibitors | 310,000 tested, 5.9% active | AID 504832; further: on the % scale 0 is the no-effect control and ±100 the full control effect
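Luciferase-expressing parasites in RBCs, 2% Hct / 0.1% parasitemia final; RPMI 1640 + 0.5% Albumax; 37 C, 5% CO2, one generation; luminescence read-out, lower signal = inhibition.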
AmpC detergent: blocks E. coli AmpC beta-lactamase in detergent assay; P00811; AmpC hydrolysis of nitrocefin, absorbance 480 nm, 0.01% Triton; Potency, µM (titrated, usually from 114 µM), for inactives: at the top dose activity change, negative = inhibition, usual class: inhibitors; 370,000 tested, 0.041% active;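 further: 0% = no-compound wells and -100% = no-enzyme wells; nearly all actives have a fitted effect of over 25% in size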
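AmpC (5.3 nM in the dispensed reagent) in 20 mM phosphate pH 7.0 with 0.01% (detergent screen) or 0.0001% Triton X-100 was preincubated with compounds for 15 min at room temperature. Nitrocefin was then added from an 800 uM solution, and hydrolysis was followed at 480 nm.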
* hit, by the source's call. An excerpt weighted towards active compounds, which were near 12% of everything screened. Unless noted, the call rests on the fitted dose curve; in most records, active means well fitted curve in the direction sought with a large enough effect; inconclusive means small, poorly fitted or top-dose-only effect, or another doubt; inactive means no such curve, though single readings can be large; an effect the other way counts as inactive or inconclusive. Potency means the concentration at half of the fitted maximal effect.

`O=C(NC(CC(=O)N1CCN(c2ccc([N+](=O)[O-])cc2)CC1)c1ccccc1)c1ccccc1Cl` (stereo unspecified) gave SARS PLpro yeast -1%, AmpC inh no detg -40%, Pf growth 96h 12µM*, Sm TGR inh 1%, Pf growth 48h inconclusive and AmpC detergent -17%.
For Cc1cc2c(n1-c1ccc(C(=O)NCCc3ccccc3)cc1)CCC(C)C2 (stereo unspecified) the results were Sm TGR inh -34% and AmpC detergent 4%.
CC1(CCBr)C(=O)N(c2ccccc2)c2ccccc21 (stereo unspecified) was read as SARS PLpro yeast 2%, AmpC inh no detg -2%, Pf growth 96h 13µM*, Sm TGR inh -28%, Pf growth 48h -13% and AmpC detergent -17%.
Screening Cc1sc2ncnc(Sc3ccccc3C(=O)Nc3ccccc3Cl)c2c1C returned SARS PLpro yeast -15%, AmpC inh no detg -20%, Pf growth 96h inconclusive, Sm TGR inh -14%, Pf growth 48h 12µM* and AmpC detergent -1%.
Cc1cccc(CC(=O)Nc2cc(=O)n(C)c(=O)n2C)c1 was read as SARS PLpro yeast 0%, AmpC inh no detg -6%, Pf growth 96h inconclusive, Sm TGR inh -7%, Pf growth 48h inconclusive and AmpC detergent inconclusive.
Screening COc1ccc(NC(=O)Cn2c(=O)oc3cc(S(=O)(=O)N4CCCC4)ccc32)c(OC)c1 returned SARS PLpro yeast 8%, AmpC inh no detg -18%, Pf growth 96h 6.6µM*, Sm TGR inh -17%, Pf growth 48h 3% and AmpC detergent inconclusive.
Screening CCN(CC)CCNC(=O)c1sc2nc(C)cc(C)c2c1-n1cccc1 returned Sm TGR inh -3% and AmpC detergent 23%.
O=c1[nH]c2ccccc2c2nc(-c3cccc(S(=O)(=O)N4CCCC4)c3)nn12 was read as SARS PLpro yeast -2%, AmpC inh no detg -22%, Pf growth 96h inconclusive, Sm TGR inh -10%, Pf growth 48h -47% and AmpC detergent -15%.
For COc1ccc(OC)c(CC(=O)NC(c2ccccc2)c2ccccc2)c1 the results were SARS PLpro yeast -1%, AmpC inh no detg -25%, Pf growth 96h 6.6µM*, Sm TGR inh -1%, Pf growth 48h inconclusive and AmpC detergent -9%.
O=C(OCC(=O)N(CCc1ccccc1)Cc1ccccc1)c1cc(S(=O)(=O)N2CCOCC2)ccc1F was read as SARS PLpro yeast -7%, AmpC inh no detg 55%, Pf growth 96h 3%, Sm TGR inh -5%, Pf growth 48h -19% and AmpC detergent -13%.
Screening O=C(c1ccco1)c1nnn(Cc2ccccc2)c1-c1ccccc1 returned Pf growth 96h -13%, Sm TGR inh 32µM*, Pf growth 48h -24% and AmpC detergent -5%.
For Fc1ccccc1COc1ccc(Br)cc1CNCc1cccnc1 the results were SARS PLpro yeast -1%, AmpC inh no detg 29%, Pf growth 96h inconclusive, Sm TGR inh 8%, Pf growth 48h 13µM* and AmpC detergent -5%.
Cc1[nH]c2ccc(F)cc2c1CCN(Cc1cccnc1)C(=S)Nc1cccc(F)c1 was read as SARS PLpro yeast 0%, AmpC inh no detg -2%, Pf growth 96h inconclusive, Sm TGR inh -15%, Pf growth 48h 13µM* and AmpC detergent -12%.
For COc1cc2c(C(=O)NCc3ccc(C)o3)cn(CC(C)C)c(=O)c2cc1OC the results were SARS PLpro yeast -12%, AmpC inh no detg 56%, Pf growth 96h inconclusive, Sm TGR inh 10µM*, Pf growth 48h inconclusive and AmpC detergent inconclusive.
`O=C(c1cccs1)c1coc2ccc(O)c(CN(CCO)CCO)c12` gave SARS PLpro yeast 0%, AmpC inh no detg -19%, Pf growth 96h 2.1µM*, Sm TGR inh -30% and AmpC detergent -20%.
For CC1CCC(NC(=O)C(NS(=O)(=O)c2cccc3nsnc23)C(C)C)CC1 (stereo unspecified) the results were SARS PLpro yeast 4%, AmpC inh no detg -17%, Pf growth 96h 7%, Sm TGR inh 9%, Pf growth 48h 5% and AmpC detergent -1%.
Screening Cc1onc(-c2c(F)cccc2Cl)c1C(=O)NC1C(=O)N2C1SC(C)(C)C2C(=O)O (stereo unspecified) returned Pf growth 96h -23% and Pf growth 48h -14%.
`Cc1ccc(N(CC(=O)NCc2ccccc2)C(=O)c2csnn2)cc1` gave SARS PLpro yeast 18%, AmpC inh no detg -17%, Pf growth 96h 0%, Sm TGR inh -3%, Pf growth 48h 4% and AmpC detergent -10%.
`CCC1CCC2(CC1)NC(=O)N(CC(=O)c1c(C)[nH]c3ccccc13)C2=O` (stereo unspecified) gave SARS PLpro yeast -2%, AmpC inh no detg -14%, Pf growth 96h inconclusive, Sm TGR inh -18%, Pf growth 48h inconclusive and AmpC detergent 2%.
`Cc1nc2ccccn2c1C(=O)NC1CCCc2ccccc21` (stereo unspecified) gave SARS PLpro yeast -6%, AmpC inh no detg 24%, Pf growth 96h inconclusive, Sm TGR inh 13%, Pf growth 48h 9.3µM* and AmpC detergent 3%.
Screening Cc1ccc(NC(=O)c2cc3c(=O)n(Cc4ccco4)ccc3nc2C)cc1C returned Sm TGR inh -2% and AmpC detergent 4%.
`CCOC(=O)c1c(NC(=O)CSc2nc(-c3ccc(OC)cc3)cc(C(F)(F)F)n2)sc(C)c1C` gave Sm TGR inh 5% and AmpC detergent 21%.
`CCOc1ccc(NC(c2ccccc2)P(=O)(OC)OC)cc1` (stereo unspecified) gave SARS PLpro yeast 8%, AmpC inh no detg 0%, Pf growth 96h inconclusive, Sm TGR inh 16µM*, Pf growth 48h 52% and AmpC detergent 11%.
For O=C(c1ccc(-n2cccn2)cc1)N1CCN(c2ncccc2C(F)(F)F)CC1 the results were SARS PLpro yeast 13%, AmpC inh no detg 92%, Pf growth 96h 20%, Sm TGR inh -6%, Pf growth 48h 10% and AmpC detergent -8%.
Cc1ccccc1-c1noc(-c2ccc(N3CCCC3)c([N+](=O)[O-])c2)n1 was read as Sm TGR inh -1% and AmpC detergent 20%.
For Cc1cccc(N(Cc2ccccc2)C(=O)c2ccc(F)c(S(=O)(=O)N3CCOCC3)c2)c1 the results were SARS PLpro yeast -6%, AmpC inh no detg 80%, Pf growth 96h 12µM*, Sm TGR inh -4%, Pf growth 48h 12µM* and AmpC detergent inconclusive.
Screening O=C(Nc1ccc(S(=O)(=O)N2CCCCC2)cc1)c1ccc(Cl)nc1 returned SARS PLpro yeast 0% and AmpC inh no detg -23%.
